The text below walks through data of PubChem BioAssay.

Experiment [1] has as its system Plasmodium falciparum Sir2 (PF13_0152, Sir2A). In words: pfSir2 binders on small-molecule microarrays, primary screen, biochemical, small-molecule microarray, 635 nm fluorescence (AID 1098).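 Note: score merges spot fluorescence intensity with its signal-to-noise ratio.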 Conditions: small-molecule microarray binding, fluorescence 635 nm; higher = more signal.
Experiment [2] can be described thus: small-molecule microarray binders of probe aDKK1, primary screen, biochemical, biotinylated probe, 635/667 nm fluorescence (AID 1099).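 Note: score merges 667nm spot fluorescence with signal to noise across triplicate slides; reference of the scale not given here.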 Conditions: higher = more signal; small-molecule microarray, probe aDKK1, fluorescence unless noted.
Experiment [3] can be described thus: small-molecule microarray binders of probe aCHRDL2, primary screen, biochemical, biotinylated probe, 635/667 nm fluorescence (AID 1100). Conditions: higher = more signal; small-molecule microarray, probe aCHRDL2, fluorescence unless noted.
Experiment [4] can be described thus: splicing luciferase reporter signal modulators, primary screen, spliceosome inhibition project, cell-based, HEK293, splice +/- reporter (AID 1101).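 Note: HEK293 cells carrying a splicing-competent luciferase reporter gene; test concentration not given here.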 Conditions: luminescence, 24 h; higher = more signal, called active from +8 up or from −8 down unless noted. (In a reporter assay the amount or activity of a reporter protein is the signal.)
Experiment [5] concerns the target Fibroblast growth factor 10 (Homo sapiens) (UniProt O15520). Put plainly: FGF10 binders on small-molecule microarrays, primary screen, biochemical, small-molecule microarray, 635 nm fluorescence (AID 1102). Conditions: FGF10 binding, fluorescence 635 nm, higher = more signal.
Experiment [6] concerns glycogen synthase kinase-3 (GSK3A per assay name; protocol says GSK3B). Put plainly: GSK3 binders on small-molecule microarrays, primary screen, biochemical, small-molecule microarray, 635 nm fluorescence, GSK3A (AID 1103). Note: the record names both GSK3A and GSK3B. Conditions: small-molecule microarray binding, fluorescence 635 nm; higher = more signal.
In experiment [7] the target is Epidermal growth factor receptor (Homo sapiens) (UniProt P00533). In words: EGFR binders on small-molecule microarrays, primary screen, biochemical, small-molecule microarray, 635 nm fluorescence (AID 1104).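 Note: score merges 667 nm emission intensity with spot signal to noise over triplicate slides.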 Conditions: EGFR binding, higher = more signal.
Experiment [8] deals with Follistatin-related protein 3 (Homo sapiens) (UniProt O95633). In words: FSTL3 binders on small-molecule microarrays, primary screen, biochemical, small-molecule microarray, 635 nm fluorescence (AID 1105).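 Note: score merges emission near 667 nm and signal to noise per printed spot across three slides.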 Conditions: FSTL3 binding, higher = more signal.
Experiment [9] has as its target Dickkopf-related protein 1 (Homo sapiens) (UniProt O94907). Put plainly: DKK1 binders on small-molecule microarrays, primary screen, biochemical, small-molecule microarray, 635 nm fluorescence scan (AID 1106).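 Note: score merges emission near 667 nm with signal to noise over three replicate slides.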 Conditions: DKK1 binding, higher = more signal.
The subject of experiment [10] is Inhibin beta A chain (activin A). In words: INHBA (activin A) binders on microarrays, primary screen, biochemical, small-molecule microarray, 635 nm fluorescence scan (AID 1107).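 Note: mouse activin A protein probed at 4.33 µg/mL on printed slides; score merges bound-protein fluorescence near 667 nm with spot signal-to-noise.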 Conditions: small-molecule microarray binding, higher = more signal.

“And” between values parts separate entries of the source, which are not always exact repeats. Identical values can stand only once. The source made the active and inactive calls.

Dickkopf-related protein 1 (Homo sapiens), sequence (O94907 whole entry, looked up): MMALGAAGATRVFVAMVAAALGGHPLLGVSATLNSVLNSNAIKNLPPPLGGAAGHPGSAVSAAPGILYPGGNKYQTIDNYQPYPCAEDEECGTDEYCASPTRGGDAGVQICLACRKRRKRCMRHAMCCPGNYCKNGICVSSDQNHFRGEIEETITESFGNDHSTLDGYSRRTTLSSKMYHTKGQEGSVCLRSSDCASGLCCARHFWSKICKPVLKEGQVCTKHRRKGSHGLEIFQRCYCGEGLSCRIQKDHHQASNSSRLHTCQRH
Fibroblast growth factor 10 (Homo sapiens), sequence (O15520 whole entry, looked up): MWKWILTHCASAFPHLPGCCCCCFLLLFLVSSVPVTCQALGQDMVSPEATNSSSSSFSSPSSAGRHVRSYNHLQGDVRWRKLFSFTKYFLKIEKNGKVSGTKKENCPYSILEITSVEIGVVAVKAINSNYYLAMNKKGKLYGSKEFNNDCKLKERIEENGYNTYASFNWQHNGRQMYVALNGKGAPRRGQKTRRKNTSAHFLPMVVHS
Epidermal growth factor receptor (Homo sapiens), sequence (P00533 whole entry, looked up): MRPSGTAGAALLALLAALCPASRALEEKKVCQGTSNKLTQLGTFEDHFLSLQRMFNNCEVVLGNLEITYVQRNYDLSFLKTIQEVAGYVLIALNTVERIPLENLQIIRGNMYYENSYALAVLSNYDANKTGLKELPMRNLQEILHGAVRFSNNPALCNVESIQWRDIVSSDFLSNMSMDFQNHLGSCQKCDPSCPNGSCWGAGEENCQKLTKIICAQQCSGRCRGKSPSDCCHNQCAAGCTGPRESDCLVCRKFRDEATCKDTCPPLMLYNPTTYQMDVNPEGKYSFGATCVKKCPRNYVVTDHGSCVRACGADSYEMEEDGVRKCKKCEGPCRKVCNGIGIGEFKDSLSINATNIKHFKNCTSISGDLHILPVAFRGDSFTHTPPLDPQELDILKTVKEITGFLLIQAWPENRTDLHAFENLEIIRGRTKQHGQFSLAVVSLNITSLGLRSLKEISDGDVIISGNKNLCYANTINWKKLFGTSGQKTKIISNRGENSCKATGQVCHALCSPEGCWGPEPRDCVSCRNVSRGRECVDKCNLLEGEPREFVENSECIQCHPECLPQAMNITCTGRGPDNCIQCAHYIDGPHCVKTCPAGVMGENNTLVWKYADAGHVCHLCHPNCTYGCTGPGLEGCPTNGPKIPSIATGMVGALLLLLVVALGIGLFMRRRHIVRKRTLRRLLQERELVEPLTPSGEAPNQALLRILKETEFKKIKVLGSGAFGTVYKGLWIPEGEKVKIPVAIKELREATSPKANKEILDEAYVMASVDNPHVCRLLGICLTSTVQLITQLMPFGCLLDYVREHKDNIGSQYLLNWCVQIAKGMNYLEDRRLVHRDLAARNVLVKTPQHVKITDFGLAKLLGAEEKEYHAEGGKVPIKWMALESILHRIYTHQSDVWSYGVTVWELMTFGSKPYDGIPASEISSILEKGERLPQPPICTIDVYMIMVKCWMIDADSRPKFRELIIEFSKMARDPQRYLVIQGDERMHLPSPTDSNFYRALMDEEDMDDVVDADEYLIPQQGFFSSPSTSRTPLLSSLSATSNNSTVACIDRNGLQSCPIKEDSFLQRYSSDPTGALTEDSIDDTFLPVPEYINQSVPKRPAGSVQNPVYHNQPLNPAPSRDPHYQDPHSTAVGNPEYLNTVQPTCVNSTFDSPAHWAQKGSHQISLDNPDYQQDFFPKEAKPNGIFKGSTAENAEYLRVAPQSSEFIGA
Follistatin-related protein 3 (Homo sapiens), sequence (O95633 whole entry, looked up): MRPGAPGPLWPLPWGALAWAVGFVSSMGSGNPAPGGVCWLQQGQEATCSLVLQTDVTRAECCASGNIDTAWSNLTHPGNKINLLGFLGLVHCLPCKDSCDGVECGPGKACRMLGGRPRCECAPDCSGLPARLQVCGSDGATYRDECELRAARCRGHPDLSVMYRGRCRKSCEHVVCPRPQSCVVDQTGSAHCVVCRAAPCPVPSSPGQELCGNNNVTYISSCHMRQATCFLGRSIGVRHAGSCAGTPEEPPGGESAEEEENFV

`C[C@H]1O[C@H]2C3=C(C(=O)[C@@H]4O[C@@H]4[C@@H]3O)[C@@H]1[C@@H]1[C@@H](C)OC=C3[C@@H](O)[C@H]4O[C@H]4C(=O)[C@]312`: the composite z-score was -0.373 in [1]; -0.416 in experiment [2]; -0.399 in experiment [3]; -0.131 in [5]; -0.572 in experiment [6]; -0.132 in experiment [7]. Moreover, the composite z-score in experiment [8] was -0.727; in experiment [9], 0.133; in experiment [10] it was 0.38. For the same compound, in [4], the z-score was -1.89 (inactive).

With `CCCc1cc2c(n1Cc1cccc(Cl)c1)C(C)C1CN(C(=O)c3ccccc3)C(C)(C(=O)OC)C21` (stereo not given), the composite z-score was 0.922 in experiment [1]; 1.37 in experiment [2]; 1.54 in experiment [3]; 0.368 in [5]; 0.146 in experiment [6]; -0.458 in experiment [7]. The figures for the composite z-score in experiment [8], in experiment [9] and in experiment [10] were -0.0989, -1.61 and 1.24, respectively. Moreover, the z-score in [4] is -3.44 (inactive).

In the case of `CC1N(P(=O)(c2ccccc2)c2ccccc2)CC(O)(c2ccccc2)CC12CC2` (stereo not given), the composite z-score in experiment [1] is 0.639 and 0.752; in experiment [2], -0.135 and 1; in experiment [3], 0.938 and 1.14; in experiment [5], -0.115 and 0.145; in experiment [6], -0.0785 and -0.283; in experiment [7], -0.678 and 0.158. Further, the composite z-score in experiment [8] was -1.67 and -0.931; in [9], -0.657 and -0.814; in experiment [10] it was 0.388 and 1.1. In addition, the z-score in [4] was 0.255 (inactive) and -4.15 (inactive).

As to `CN1CCC(c2ccc(CO)cc2)=CC1C1CC1` (stereo not given), the composite z-score in [1] is 0.262; in experiment [2], -0.368; in [3] it was -0.49; in experiment [5] it was 0.179; in experiment [6] it was -0.107; in [7] it was 0.388. Further, the results for the composite z-score in [8], in experiment [9] and in experiment [10] were -0.196, 0.429 and 0.939, respectively. The z-score in [4] was 0.596 (inactive).

Consider `CCCC[C@@H]1C[C@H]1[C@@H](NP(=O)(c1ccccc1)c1ccccc1)c1ccc(Cl)cc1`, for which the composite z-score in experiment [1] was -0.168; in experiment [2], 0.294; in experiment [3] it was 0.988; in [5], -0.668; in experiment [6], -0.924; in experiment [7], -1.5. The composite z-score in experiment [8] is -1.57; in [9] it was -0.818; in [10], 1.18. In addition, the z-score in [4] is -3.54 (inactive).

With `COC(=O)[C@@]1(Cc2ccc(F)cc2)[C@H]2c3cc(C(=O)N(C)C)[nH]c3C[C@H]2CN1C(=O)c1ccccc1`, the composite z-score in experiment [1] is 0.878; in experiment [2], 0.588 [setting not given]; in [3] it was 0.826 [setting not given]; in [5] it was 0.554; in experiment [6], -0.275; in experiment [7], -0.157. The composite z-score in experiment [8] was -0.589; in experiment [9] it was -0.503; in experiment [10], 0.938. Moreover, the z-score in experiment [4] is -0.825 [setting not given] (inactive).

Regarding `CN1CCC(c2ccc(CO)cc2)=CC1c1cccs1` (stereo not given), the composite z-score in experiment [1] is 0.0161; in experiment [2], -0.367; in [3], -0.17; in experiment [5], -0.474; in experiment [6], -0.323; in experiment [7], 0.0626. The composite z-score in experiment [8] is 0.152; in [9], 1.55; in experiment [10], 0.917. Further, in experiment [4], the z-score was -0.0418 (inactive).

Take `CCCc1cc2c(n1Cc1ccc(C)cc1)C(C)C1CN(C(=O)c3ccccc3)C(C)(C(=O)OC)C21` (stereo not given): the composite z-score in [1] is -0.232; in experiment [2] it was 1.69; in experiment [3], 1.46; in experiment [5], 1.15; in experiment [6] it was 0.0952; in experiment [7], 0.234. Besides, the composite z-score in experiment [8] is 1.12; in experiment [9], -0.0627; in experiment [10] it was 1.28. In experiment [4], the z-score was -3.92 (inactive).

As to `CCCC=C(CCC)[C@@H](NP(=O)(c1ccccc1)c1ccccc1)c1ccccc1`, the composite z-score was 0.381 in [1]; -0.17 in [2]; 0.0101 in experiment [3]; 0.657 in experiment [5]; 0.79 in [6]; 0.187 in experiment [7]. In addition, the composite z-score was 0.344 in experiment [8], -0.151 in [9] and 0.411 in experiment [10]. Moreover, the z-score in [4] is -1.55 (inactive).

Regarding `COC(=O)[C@@]1(Cc2ccccc2)[C@H]2c3cc(C(=O)N(C)C)n(C)c3C[C@H]2CN1C(=O)c1ccccc1`, the composite z-score in [1] was 1.5; in experiment [2], -0.0842; in experiment [3] it was 0.836; in [5], 0.358; in [6], -0.214; in experiment [7] it was 0.0444. In addition, the composite z-score in experiment [8] was -0.443; in experiment [9], -0.631; in experiment [10], 1.09. The z-score in experiment [4] was -0.806 (inactive).

Consider `COC(=O)[C@@]1(Cc2ccccc2)[C@H]2c3cc(C(=O)N(C)C)[nH]c3C[C@H]2CN1C(=O)c1ccccc1`, for which the composite z-score in [1] was 0.45; in [2], 0.425; in experiment [3], 0.709; in experiment [5], -0.36; in [6] it was -1.15; in experiment [7], -0.649. The composite z-score in experiment [8] was -1.32; in experiment [9], -1.06; in experiment [10], 1.02. Besides, in [4], the z-score is 0.454 (inactive).

As for `COC(=O)[C@H]1[C@H](c2ccccc2)C(=O)[C@]2(O)c3ccccc3O[C@@]12c1ccccc1`, the composite z-score in experiment [1] was 0.219; in experiment [2] it was -0.291; in experiment [3] it was -0.463; in [5], 0.37; in experiment [6], 0.423; in [7], 0.437. For the same compound, the composite z-score is 0.419 in experiment [8], 0.314 in [9] and -0.228 in experiment [10]. The z-score in [4] was -1.58 (inactive).

With `COc1cc2c(cc1O)C(C)N(C)CC2` (stereo not given), the composite z-score in experiment [1] is -0.528; in experiment [2], 0.0766; in experiment [3], 0.34; in [5] it was -0.0182; in [6], -0.951; in experiment [7], -0.855. Besides, the values for the composite z-score in experiment [8], in [9] and in experiment [10] were -0.205, -0.227 and 0.953, respectively. The z-score in experiment [4] was 0.844 (inactive).

For the compound `O=P(c1ccccc1)(c1ccccc1)N1CC2(CC2)CC(O)(c2ccccc2)C1` (stereo not given), the composite z-score was 0.68 in experiment [1]; 0.704 in experiment [2]; 0.969 in experiment [3]; 0.11 in experiment [5]; -0.487 in experiment [6]; -0.48 in [7]. Moreover, the composite z-score is -0.672 in experiment [8], -0.673 in experiment [9] and 0.72 in experiment [10]. In addition, in experiment [4], the z-score is -3.24 (inactive).

For the compound `COC(=O)[C@H]1[C@@H](O)[C@@]2(O)c3c(OC)cc(OC)cc3O[C@@]2(c2ccc(OC)cc2)[C@@H]1c1ccccc1`, the composite z-score was 0.373 in experiment [1]; -0.193 in experiment [2]; -0.482 in experiment [3]; 0.384 in experiment [5]; 0.586 in experiment [6]; 0.628 in experiment [7]. For the same compound, the composite z-score came out at 0.554 in experiment [8], 0.962 in [9] and 0.0587 in experiment [10]. Also, the z-score in experiment [4] was -1.89 (inactive).

Turning to `C=C(CC1(C(C)NP(=O)(c2ccccc2)c2ccccc2)CC1)c1ccccc1` (stereo not given), the composite z-score in [1] was 0.742; in experiment [2] it was 0.364; in experiment [3], 0.803; in [5] it was 0.623; in experiment [6], 0.0363; in experiment [7], -0.636. Moreover, the values for the composite z-score in experiment [8], in experiment [9] and in experiment [10] were -0.0868, -0.237 and 0.853, respectively. For the same compound, the z-score in [4] is -4.59 (inactive).
